Experimental data as given in publication PMC5540273 (PLoS ONE, 2017).

Assays:
Conditions in all cases: concentration: 1 μM, replicates: in singlicate; n = 1
PRKCE = test system: PRKCE
PRKCH = test system: PRKCH
PRKCI = test system: PRKCI
PRKCQ = test system: PRKCQ
PRKD1 = test system: PRKD1
PRKD2 = test system: PRKD2
PRKD3 = test system: PRKD3
PRKG1 = test system: PRKG1
PRKG2 = test system: PRKG2
PRKR = test system: T1, PRKR
T1 construct: gene EIF2AK2
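Further: KINOMEscan kinase panel screen.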

| Compound | %Inh (PRKCE) | %Inh (PRKCH) | %Inh (PRKCI) | %Inh (PRKCQ) | %Inh (PRKD1) | %Inh (PRKD2) | %Inh (PRKD3) | %Inh (PRKG1) | %Inh (PRKG2) | %Inh (PRKR) |
| --- | --- | --- | --- | --- | --- | --- | --- | --- | --- | --- |
| Cn1c(=O)c(F)c(Nc2ccc(I)cc2F)c2c(=O)n(OC[C@H](O)CO)cnc21 | 0% | 0% | 34% | 6% | 0% | 0% | 0% | 8% | 7% | 0% |
| COc1cc2nccc(Nc3ccc(OCc4ccc(NC(C)=O)cc4)cc3)c2cc1OC.Cl [GW440135] | 10% | 14% | 0% | 0% | 0% | 11% | 2% | 10% | 0% | 0% |
| COc1cc2ncn(-c3cc(OCc4ccncc4Br)c(C(N)=O)s3)c2cc1OC [GW854278] | 7% | 0% | 13% | 22% | 0% | 11% | 0% | 0% | 0% | 0% |
| COc1ccc(-c2cc3c(C)nc(N)nc3n([C@H]3CC[C@H](O)CC3)c2=O)cn1 | 36% | 0% | 0% | 0% | 3% | 0% | 0% | 0% | 0% | 0% |
| COc1ccc(Nc2nccc(N3CCC(NS(=O)(=O)c4ccc(NC(C)=O)cc4)C3)n2)cc1 (centres unmarked) [GSK1379729] | 22% | 22% | 22% | 10% | 25% | 0% | 41% | 12% | 0% | 0% |
| CCC(=O)c1c(-c2ccccc2)c2cc(Cl)ccc2c(=O)n1Cc1cc(S(C)(=O)=O)n(CC(F)F)n1 | 0% | 6% | 0% | 8% | 0% | 0% | 0% | 0% | 0% | 0% |
| COc1ccc(-n2cnc3c(N)ncnc32)cc1 [SKF-97236] | 0% | 23% | 28% | 0% | 0% | 1% | 5% | 14% | 33% | 0% |
| COc1cc(Nc2nccc(N3CCC(NC(=O)C(C)c4ccc(Cl)cc4)C3)n2)cc(OC)c1OC (centres unmarked) [GSK1379757] | 0% | 14% | 0% | 0% | 0% | 0% | 0% | 1% | 4% | 0% |
| CCCC(=O)Nc1n[nH]c2ncc(-c3cccc4ccccc34)cc12 [SB-642057] | 16% | 16% | 15% | 0% | 0% | 14% | 0% | 7% | 0% | 29% |
| O=C(Nc1ccc2c(c1)OCO2)NC1CCN(c2ccnc(NCc3ccc(F)cc3)n2)CC1 [GSK1379859] | 0% | 16% | 0% | 18% | 0% | 0% | 34% | 0% | 0% | 0% |
| Cc1c(Cn2c(C)nn3c(=O)cc(N4CCO[C@H](C)C4)nc23)cccc1C(F)(F)F [GSK2373690] | 0% | 35% | 26% | 17% | 0% | 0% | 0% | 15% | 0% | 0% |
| Nc1ncnc2c1ncn2-c1ccc(Cl)cc1 [AH2635] | 0% | 0% | 6% | 0% | 0% | 0% | 0% | 2% | 0% | 0% |
| O=C1NC(=O)C(c2ccccc2)=C1Nc1cccc(O)c1 [SB-390534] | 17% | 0% | 9% | 0% | 0% | 3% | 0% | 8% | 2% | 100% |
| CCS(=O)c1ccc(-c2coc3ccc(-c4nnc(C)o4)cc23)cc1 (centres unmarked) | 0% | 0% | 0% | 14% | 0% | 0% | 0% | 21% | 9% | 0% |
| CCC(=O)c1c(-c2ccccc2)c2cc(Cl)ccc2c(=O)n1Cc1cc(S(C)(=O)=O)n(CC(N)=O)n1 | 0% | 80% | 12% | 0% | 0% | 0% | 0% | 0% | 0% | 0% |
| OCCCNc1nccc(-c2c(-c3cccc(C(F)(F)F)c3)nn3cc(C(F)(F)F)ccc23)n1 [GW630813] | 7% | 10% | 0% | 0% | 22% | 10% | 0% | 0% | 0% | 8% |

| Compound | %Inh (PRKCE) | %Inh (PRKCH) | %Inh (PRKCI) | %Inh (PRKCQ) | %Inh (PRKD1) | %Inh (PRKD2) | %Inh (PRKD3) | %Inh (PRKG1) | %Inh (PRKG2) | %Inh (PRKR) |
| --- | --- | --- | --- | --- | --- | --- | --- | --- | --- | --- |
| O=c1cc(N2CCOCC2)nc2n(Cc3ccc(F)c(Cl)c3)ccn12 [GSK2297099] | 0% | 12% | 0% | 26% | 0% | 0% | 12% | 0% | 0% | 15% |
| Nc1nc(-c2ccccc2F)c(-c2ccnc3ccccc23)s1 [GW560459] | 17% | 11% | 13% | 0% | 0% | 0% | 27% | 1% | 0% | 0% |
| CCn1c(-c2nonc2N)nc2ccccc21 [SB-693162/GW549034] | 44% | 17% | 31% | 16% | 0% | 3% | 0% | 0% | 67% | 0% |
| Nc1nc(N)c2nc(-c3ccccc3)[nH]c2n1 [SKF-12778] | 4% | 0% | 36% | 40% | 40% | 9% | 0% | 12% | 0% | 0% |
| Nc1nccc2scc(-c3ccc4c(c3)CCN4C(=O)Cc3ccccc3)c12 [GSK2576924] | 0% | 31% | 20% | 0% | 0% | 16% | 11% | 10% | 12% | 8% |
| COc1cc(OC)cc(-c2cc3cnc(N)nc3nc2NC(=O)NC(C)(C)C)c1 | 51% | 0% | 2% | 0% | 0% | 0% | 0% | 14% | 0% | 16% |
| Cc1ccc(Oc2ccc(Nc3ncnc4cc[nH]c34)cc2C)cn1 | 0% | 27% | 7% | 9% | 0% | 2% | 8% | 0% | 23% | 8% |
| COC(=O)c1c(-c2ccccc2)c2cc(C)ccc2c(=O)n1Cc1ccccc1 | 0% | 0% | 0% | 36% | 0% | 8% | 0% | 0% | 0% | 0% |
| Cl.NS(=O)(=O)c1cccc(Nc2cc(-c3ccc(F)cc3)n[nH]2)c1 [GW824645] | 12% | 0% | 0% | 0% | 0% | 5% | 0% | 0% | 0% | 0% |
| COc1ccc(-c2cc3c(C)nc(N)nc3n([C@H]3CC[C@H](OCCO)CC3)c2=O)cn1 | 14% | 0% | 18% | 0% | 2% | 0% | 9% | 0% | 0% | 0% |
| CCC(=O)c1c(-c2ccccc2)c2cc(Cl)ccc2c(=O)n1Cc1ccc(C(=O)O)cc1 | 0% | 0% | 0% | 9% | 0% | 6% | 0% | 0% | 0% | 0% |
| Cc1nn2c(=O)cc(N3CCOCC3)nc2n1Cc1cccc(Cl)c1Cl [GSK2342769] | 0% | 21% | 5% | 19% | 20% | 0% | 16% | 0% | 0% | 0% |
| Nc1n[nH]c2nnc(-c3ccccc3)c(-c3ccccc3)c12 [GW554060] | 15% | 14% | 16% | 12% | 0% | 0% | 17% | 0% | 0% | 0% |
| CCn1c(-c2ccoc2)nc2cnccc21 [SB-733887] | 7% | 0% | 9% | 0% | 2% | 0% | 27% | 0% | 0% | 0% |
| COc1cc(Nc2ccnc3ccc(C(F)(F)F)cc23)cc(OC)c1OC [GW577382] | 19% | 13% | 48% | 4% | 6% | 6% | 0% | 3% | 6% | 0% |
| Cc1cccc(-c2cc(-c3c[nH]nc3-c3ccccn3)ccn2)c1 [GW679395] | 13% | 0% | 4% | 35% | 57% | 48% | 22% | 0% | 0% | 0% |
